From PubChem BioAssay

test system: XIP peptide (Xip251-270) binding; assay: XIP fragment 251-270 binding compounds – biochemical, small-molecule microarray, fluorescence 635/667 nm, 0.1 µg/mL protein, primary screen (AID 1182); conditions: fluorescent protein binding, 635 nm, higher = more signal, called active from +8 up or from −8 down

Composite z-score, inactive:
COc1ccc(COC(=O)NN=C2C[C@@H](O)[C@@H](O)[C@@H]3[C@@H]4C(=O)N([C@@H](C)c5ccccc5)C(=O)[C@@H]4CC[C@@H]23)cc1 -0.216
CCN1C(=O)[C@H]2[C@H]3[C@H](O)[C@H](O)CC(=NNC(=O)OCc4ccccc4)[C@H]3CC[C@H]2C1=O -0.249
O=C1[C@H]2[C@H]3[C@H](O)[C@H](O)CC(=NO[C@@H]4O[C@H](CO)[C@@H](O)[C@H](O)[C@H]4O)[C@@H]3CC[C@H]2C(=O)N1C[C@@H]1CCCO1 0.357
O=C1C[C@@H](O)[C@@H](O)[C@@H]2[C@@H]3C(=O)N(Cc4ccccc4)C(=O)[C@@H]3CC[C@H]12 -0.317
C[C@H]1CC[C@H]2C(=O)N[C@H](Cc3ccccc3)C(=O)N2[C@@H]1c1ccccc1 0.469
O=C1CCCC=C1C(O)C1CCCCC1 (stereo unspecified) -0.459
CO[C@H]1C[C@@H]2C[C@H](O)CC(CC(=O)O[C@@H](C=CCC(C)C)C[C@@H]3CC[C@H](C)[C@@H](C1)O3)O2 -0.199
CC(=O)OC[C@H]1O[C@H](CC=NOCC[C@@H]2C=C[C@H](OC(C)=O)[C@@H](COC(C)=O)O2)C=C[C@@H]1OC(C)=O -0.0772
COC(=O)CC=C[C@@H](C)[C@@H](C=NOC[C@@H](O)COCc1ccco1)NS(=O)(=O)c1ccc(C)cc1 0.133
COC(=O)[C@H](C)NC(=O)CCC1CC(OC(=O)NCc2cccc3ccccc23)CC2(CCCC(COC(=O)NCc3cccc(C(F)(F)F)c3)O2)O1 (stereo partly specified) -0.179
COC(=O)C1=C(C)N(Cc2ccccc2)C2=C3C(=O)OCC[C@@H]3[C@@](O)(C(=O)OC)C(=O)N2[C@@H]1c1ccccc1 0.75
COC(=O)CC=C[C@@H](C)[C@@H](C=NOC[C@@H](O)[C@H]1O[C@@H]2OC(C)(C)O[C@@H]2[C@H]1O)OC -0.33
C#CCCCON=C1C[C@@H](O)[C@@H](O)[C@@H]2[C@@H]3C(=O)N(C[C@@H]4CCCO4)C(=O)[C@@H]3CC[C@H]12 0.241
CC(C)[C@@H](OCc1ccccc1)[C@H](C)C=NOC[C@@H](O)[C@H]1O[C@@H]2OC(C)(C)O[C@@H]2[C@H]1O -0.12
CCN1C(C)=C(C(=O)OC)[C@@H](c2ccccc2)N2C(=O)[C@](O)(C(=O)OC)CC(C(C)=O)=C12 0.181
COc1cccc([C@H](O)Cn2cc(-c3ccc(CON=C(C)C)cc3)nn2)c1 0.218
COC(=O)CC=C[C@@H](C)[C@@H](C=NOC[C@@H](C)[C@H](OCc1ccccc1)C(C)C)NS(=O)(=O)c1ccc(C)cc1 0.265
O=C1C2=CC[C@H]3C(=O)N(c4ccc(F)cc4F)C(=O)[C@H]3[C@H]2[C@H](O)[C@@H]2O[C@H]12 -0.196
CCOC(=O)CCN1C(=O)[C@H]2[C@@H]3C(=CC[C@H]2C1=O)C(=O)[C@H]1O[C@H]1[C@H]3O -0.0103
CC(CCN1CCCc2nc(C)c(C)cc21)=NOC[C@@H](O)COCc1ccco1 4.43
CC[C@@H](c1ccccc1)n1c(=O)n2n(c1=O)[C@H]1[C@H](O)[C@@H]3O[C@@H]3C(=NOCc3ccccc3)[C@H]1CC2 0.265
CCOC(=O)CCN1C(=O)[C@H]2[C@H]3[C@H](O)[C@H](O)CC(=NNC(=O)OCc4ccc(OC)cc4)[C@H]3CC[C@H]2C1=O 0.353
CCOC(=O)[C@H](CC(C)C)NC(=O)CCC1CC(OC(=O)NCCc2ccc(F)cc2)CC2(CCCC(COC(=O)NCc3cccc(C(F)(F)F)c3)O2)O1 (stereo partly specified) -0.0296
CCO[C@H](c1cc(OC)cc([N+](=O)[O-])c1OC)[C@H](C)[C@@H](OC)[C@H](C)C=CCC(=O)OC 0.72
CCOC(=O)[C@H](Cc1ccccc1)NC(=O)CCC1CC(OC(=O)NCc2cccc3ccccc23)CC2(CCCC(COC(=O)NCC3CCCCC3)O2)O1 (stereo partly specified) 1.98
Cc1ccc(S(=O)(=O)N[C@@H]2COC(=O)CC=C[C@@H](C)[C@H](NS(=O)(=O)c3ccc(C)cc3)COC(=O)[C@H](C)NC(=O)CC=C[C@H]2C)cc1 -0.668
CC(C)=NOC(C)CN1CCCCc2nc(C)c(C)cc21 (stereo unspecified) -0.203
O=C(NN=C1C[C@@H](O)[C@@H](O)[C@@H]2[C@@H]3C(=O)N(Cc4ccc5c(c4)OCO5)C(=O)[C@@H]3CC[C@@H]12)OCc1ccccc1 0.244
COc1ccc(COC(=O)NN=C2C[C@@H](O)[C@@H](O)[C@@H]3[C@@H]4C(=O)N(C(C)(C)C)C(=O)[C@@H]4CC[C@@H]23)cc1 0.457
COC(=O)CC=C1c2ccccc2[C@H](OC)[C@H]1C -1.14
COc1ccc(OC[C@H]2CN3[C@@H](CC[C@@H](C)[C@@H]3c3ccc(Br)cc3)C(=O)O2)cc1 -0.192
CC(C)=CCCC(C)=CCON=C1C[C@@H](O)[C@@H](O)[C@@H]2[C@@H]3C(=O)N(Cc4ccc5c(c4)OCO5)C(=O)[C@@H]3CC[C@@H]12 1.07
CO[C@@H]1C=CCC(=O)N[C@@H](C)C(=O)OC[C@@H](OC)[C@H](C)C=CCC(=O)OC[C@H]1C 0.551
CC(C)=CCCC(C)=CCON=C1C[C@@H](O)[C@@H](O)[C@@H]2[C@@H]3C(=O)N(c4cccc(Oc5ccccc5)c4)C(=O)[C@@H]3CC[C@H]12 0.827
COc1ccc(O[C@H]2C=C[C@@H](c3ccccc3)O[C@@H]2CON=C(C)CCN2CCCc3nc(C)c(C)cc32)cc1 0.301
CC(CCN1CCCCc2nc(C)c(C)cc21)=NO[C@H](C)c1cn([C@@H]2COC[C@H]2O)nn1 0.641
